# According to PubChem BioAssay (NCATS):
# Records with an inconclusive call do not appear. Where a call stands in place of a potency, no number is given. The source made the active and inactive calls. Calls come from the whole dose curve; as a rule, active = well fitted inhibition curve with a large enough effect; inconclusive = small, poorly fitted or top-dose-only effect; inactive = flat fitted curve, though single readings scatter.
# Target: Glutathione peroxidase 1 (Homo sapiens) (UniProt P07203)
# Test: Primary qHTS Assay for Inhibitors of Recombinant Selenoprotein Glutathione Peroxidase 1 (GPX1) (AID 1845191); note: nearly all actives have a fitted effect of over 65% in size
# Details: recombinant GPX1, GR-coupled NADPH fluorescence, 15 min; series mostly up to 27.7 µM
# Summary of the method: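 GR-coupled assay: compounds preincubated 30 min at room temperature with GPX1, then reaction started with CHP; final 10 nM GPX1, 1 mM GSH, 0.5 mM CHP, 0.5 mM NADPH, 100 nM GR, 0.01% BSA, pH 7.5 Tris buffer. NADPH fluorescence (340/450 nm) read at 0 and 15 min.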
# Sequence of Glutathione peroxidase 1 (Homo sapiens) (P07203 whole entry, looked up): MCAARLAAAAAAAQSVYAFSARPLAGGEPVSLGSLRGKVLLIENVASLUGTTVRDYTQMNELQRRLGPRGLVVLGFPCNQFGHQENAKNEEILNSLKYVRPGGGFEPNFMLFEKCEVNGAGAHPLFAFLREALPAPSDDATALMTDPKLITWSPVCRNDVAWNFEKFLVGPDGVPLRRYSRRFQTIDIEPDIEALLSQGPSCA
row,Compound,Potency
1,C[C@@H]1O[C@@H](O[C@H]2[C@@H]3C=CO[C@@H](O[C@@H]4O[C@H](CO)[C@@H](O)[C@H](O)[C@H]4O)[C@@H]3[C@@]3(CO)O[C@@H]23)[C@H](O)[C@H](OC(=O)/C=C/c2ccc(O)cc2)[C@H]1OC(=O)/C=C/c1ccc(O)cc1,inactive
2,CC1(C)CC[C@]2(C(=O)OC3OC(CO)C(O)C(O)C3O)CC[C@]3(C)C(=CCC4[C@@]5(C)C[C@@H](O)[C@H](OC6OC(C(=O)O)C(O)C(O)C6O)C(C)(C)C5CC[C@]43C)[C@@H]2C1 (some centres undefined),inactive
3,C=C1CCC2C(C)(C)CCC[C@]2(C)[C@H]1CC/C(C)=C/C(=O)O (some centres undefined),inactive
4,C/C=C(/C)C(=O)OC1CC(C)(C)CC2C3=CCC4C5(C)CCC(OC6OC(C)C(OC7OC(C(=O)O)C(O)C(OC8OC(CO)C(O)C(O)C8OC8OC(CO)C(O)C(O)C8O)C7O)C(O)C6O)C(C)(C)C5CCC4(C)C3(C)C(OC(=O)/C=C/C=C/C=C/CCC)C(OC(C)=O)C12CO (centres undefined),inactive
5,COc1cc(/C=C/C(=O)OC[C@H]2O[C@@H](OC3CC(C)=C(C(=O)O)C(C)(C)C3)[C@H](O)[C@@H](O)[C@@H]2O)cc(OC)c1O (some centres undefined),inactive
6,Oc1ccccc1-c1cc(-c2ccccc2F)[nH]n1,inactive
7,CSCC1OC(n2cnc3c(=O)[nH]cnc32)C(O)C1O (centres undefined),inactive
8,C=C1C(O)CC2C(C(=O)O)=COC(O[C@@H]3O[C@H](COC(=O)c4ccc(O)cc4)[C@@H](O)[C@H](O)[C@H]3O)C12 (some centres undefined),inactive
9,C[C@@]1(C(=O)O)CCC[C@@]2(C)C3=CC[C@H]4C[C@@]3(CC[C@H]12)CC4(O)CO (some centres undefined),inactive
